The whole screen tested about 39,000 compounds, of which about 3,300 (8.5%) were called active. The full list was thinned out, with actives kept by preference.

This is an account of results in the antibiotic and cytotoxicity screens of Wong et al. (2023).

This experiment has as its system HepG2. As to the kind of experiment: cytotoxicity call (relative viability < 0.9). The following applies: 10 µM.
For `Nc1ccn([C@@H]2O[C@H](CO)[C@@H](O)[C@H]2O)c(=O)n1`, the cytotoxicity call was “inactive”.

On to `Nc1ccc2c(c1)nc(CO)n2CCO`, for which the cytotoxicity call is “inactive”.

As for `CC(C)NC(=O)Nc1ccc2c(c1)CC(=O)N([C@@H](C)CO)C[C@@H](C)[C@@H](CN(C)Cc1ccc(-c3ccccc3)cc1)O2`, the cytotoxicity call is “inactive”.

In the case of `O=C(N[C@@H]1CC[C@H](CCNS(=O)(=O)c2ccc(F)cc2)O[C@@H]1CO)C1CC1`, the cytotoxicity call was “inactive”.

On to `Cc1nc(CSCc2ccc(Cl)cc2Cl)cs1`, for which the cytotoxicity call is “inactive”.

Regarding `C[C@@H]1CCCCO[C@@H](CN(C)S(=O)(=O)c2ccc(Cl)cc2)[C@@H](C)CN([C@H](C)CO)C(=O)c2cc(NC(=O)Cc3ccccc3)ccc2O1`, the cytotoxicity call is “inactive”.

Take `C[C@@H]1CCCCO[C@H](CN(C)C)[C@H](C)CN([C@@H](C)CO)C(=O)c2cc(NC(=O)Nc3ccc(C(F)(F)F)cc3)ccc2O1`: the cytotoxicity call is “active”.

For `COc1ccc2c3c([nH]c2c1)[C@@H](CO)N(C[C@]13CCN(CC1)Cc1ccccc1)S(=O)(=O)c1cn(cn1)C`, the cytotoxicity call was “inactive”.

With `O=c1nc(C(F)(F)F)[nH]c2nc[nH]c12`, the cytotoxicity call was “inactive”.

Regarding `C[C@H]1CN([C@@H](C)CO)S(=O)(=O)c2ccc(C#Cc3ccncc3)cc2O[C@@H]1CN(C)C(=O)Nc1ccc2c(c1)OCO2`, the cytotoxicity call was “active”.

For the compound `Cc1cc(C(=O)Nc2cccc3c2O[C@H](CN(C)S(=O)(=O)c2ccc(F)cc2)[C@@H](C)CN([C@@H](C)CO)C3=O)n(C)n1`, the cytotoxicity call was “inactive”.

Regarding `CC(C)NC(=O)N(C)C[C@H]1Oc2ccc(NS(=O)(=O)c3ccc(F)cc3)cc2C(=O)N([C@@H](C)CO)C[C@H]1C`, the cytotoxicity call is “inactive”.

As to `Cc1cc(C(=O)Nc2cccc3c2O[C@H](CN(C)C(=O)Nc2c(C)noc2C)[C@H](C)CN([C@H](C)CO)C3=O)n(C)n1`, the cytotoxicity call was “inactive”.

Consider `O=C(C[C@H]1CC[C@H]2[C@@H](COC[C@H](O)CN2C(=O)c2ccncc2)O1)NC1CCC1`, for which the cytotoxicity call is “inactive”.

Consider `C[C@H](CO)N1C[C@H](C)[C@@H](CN(C)Cc2ccccc2)OCCCC[C@H](C)Oc2ccc(NC(=O)Nc3cccc4ccccc34)cc2C1=O`, for which the cytotoxicity call is “inactive”.

On to `O=C(C[C@@H]1CC[C@H]2[C@@H](COC[C@@H](O)CN2C(=O)c2ccc(F)cc2)O1)NCCCN1CCOCC1`, for which the cytotoxicity call is “inactive”.

On to `COC(=O)C[C@H]1CC[C@@H]2[C@H](COC[C@@H](O)CN2S(=O)(=O)c2cn(C)cn2)O1`, for which the cytotoxicity call was “inactive”.

As to `C[C@H](CO)N1C[C@H](C)[C@@H](CN(C)C)Oc2ccc(NS(=O)(=O)c3ccc(Cl)cc3)cc2CC1=O`, the cytotoxicity call was “inactive”.

With `CCCN(CCC)c1cc(N2CCCC2)c2ccccc2c1`, the cytotoxicity call is “active”.

Turning to `C[C@@H]1CN([C@H](C)CO)C(=O)c2cc(NC(=O)C3CCCCC3)ccc2O[C@@H](C)CCCCO[C@H]1CN(C)C(=O)Nc1ccc2c(c1)OCO2`, the cytotoxicity call is “inactive”.

On to `C[C@@H]1CN([C@@H](C)CO)C(=O)Cc2cc(NC(=O)Cc3ccccc3)ccc2O[C@H]1CN(C)C(=O)Nc1cccc2ccccc12`, for which the cytotoxicity call is “inactive”.

For `C[C@@H]1CCCCO[C@@H](CN(C)CC2CCCCC2)[C@@H](C)CN([C@@H](C)CO)C(=O)c2cc(NC(=O)Nc3ccccc3)ccc2O1`, the cytotoxicity call was “active”.

With `CC(C)NCCCn1c(Sc2cc3c(cc2I)OCO3)nc2c(N)ncnc21`, the cytotoxicity call was “active”.

Consider `CCOc1nc2cccc(C(=O)O[C@@H](C)OC(=O)OC3CCCCC3)c2n1Cc1ccc(-c2ccccc2-c2nn[nH]n2)cc1`, for which the cytotoxicity call is “inactive”.

Turning to `C[C@@H]1CCCCO[C@@H](CN(C)C(=O)Nc2ccc3c(c2)OCO3)[C@H](C)CN([C@H](C)CO)C(=O)c2cc(NC(=O)c3ccncc3)ccc2O1`, the cytotoxicity call is “inactive”.

As for `C[C@@H]1CN([C@H](C)CO)C(=O)CCCn2nncc2CO[C@@H]1CN(C)C(=O)c1ccc(N2CCN(C)CC2)cc1`, the cytotoxicity call is “inactive”.

For the compound `C[C@@H]1CCCCO[C@@H](CN(C)Cc2ccc(C(F)(F)F)cc2)[C@@H](C)CN([C@H](C)CO)C(=O)c2cc(NS(=O)(=O)c3ccccc3)ccc2O1`, the cytotoxicity call was “active”.

With `COc1ccc(NC(=O)N(C)C[C@@H]2Oc3ccc(NC(=O)CCCN(C)C)cc3C(=O)N([C@@H](C)CO)C[C@H]2C)cc1`, the cytotoxicity call was “inactive”.

In the case of `C[C@H](CO)N1C[C@H](C)[C@@H](CN(C)Cc2ccc(Cl)c(Cl)c2)OCCCC[C@H](C)Oc2ccc(NC(=O)Nc3ccc(C(F)(F)F)cc3)cc2C1=O`, the cytotoxicity call was “active”.

In the case of `C[C@@H]1CN([C@@H](C)CO)C(=O)c2cccc(NC(=O)c3ccncc3)c2O[C@H]1CN(C)Cc1ccc(Oc2ccccc2)cc1`, the cytotoxicity call was “inactive”.

Regarding `C[C@H]1CN([C@@H](C)CO)C(=O)c2cc(C#CCc3ccccc3)cnc2O[C@H]1CN(C)CC1CCOCC1`, the cytotoxicity call was “inactive”.

With `C[C@@H]1CN([C@H](C)CO)C(=O)c2cc(NC(=O)Nc3cccc4ccccc34)ccc2O[C@@H](C)CCCCO[C@@H]1CN(C)Cc1ccccc1`, the cytotoxicity call is “inactive”.

Regarding `C[C@H](CO)N1C[C@H](C)[C@@H](CN(C)C(=O)c2cnccn2)Oc2ncc(/C=C/c3ccccc3)cc2C1=O`, the cytotoxicity call was “inactive”.

With `C[C@H](CO)N1C[C@H](C)[C@H](CN(C)Cc2ccc(Cl)c(Cl)c2)Oc2c(NS(=O)(=O)c3cccs3)cccc2C1=O`, the cytotoxicity call is “inactive”.

Turning to `C[C@@H]1CN([C@H](C)CO)C(=O)Cc2cc(NC(=O)Nc3ccc(F)cc3)ccc2O[C@@H]1CN(C)Cc1ccc(C(=O)Nc2ccccc2N)cc1`, the cytotoxicity call was “active”.

For the compound `C[C@H](CO)N1C[C@H](C)[C@@H](CN(C)Cc2ccccc2)Oc2ccc(NC(=O)Nc3ccc(C(F)(F)F)cc3)cc2CC1=O`, the cytotoxicity call was “active”.

For `C[C@@H]1CCCCO[C@H](CN(C)Cc2ccc(C(F)(F)F)cc2)[C@@H](C)CN([C@H](C)CO)C(=O)c2cc(NS(=O)(=O)c3ccc(Cl)cc3)ccc2O1`, the cytotoxicity call was “active”.

Take `C[C@@H]1CN([C@@H](C)CO)C(=O)c2cccc(NC(=O)CCCCCC(=O)Nc3ccccc3N)c2O[C@H]1CN(C)CC1CCCCC1`: the cytotoxicity call was “inactive”.

On to `C[C@@H]1CN([C@@H](C)CO)C(=O)c2ccccc2-c2ccccc2CO[C@@H]1CN(C)C(=O)Nc1ccc(-c2ccccc2)cc1`, for which the cytotoxicity call is “inactive”.

For the compound `C[C@H]1CN([C@@H](C)CO)C(=O)c2cc(NS(C)(=O)=O)ccc2O[C@H]1CN(C)C(=O)Nc1ccc(C(F)(F)F)cc1`, the cytotoxicity call is “active”.

For the compound `COc1cc(F)c(F)c(Nc2ccc(I)cc2F)c1NS(=O)(=O)C1(C[C@H](O)CO)CC1`, the cytotoxicity call is “inactive”.
